Measurements taken from PubChem BioAssay AID651820 (National Center for Advancing Translational Sciences (NCATS), 2012).
Screen size: about 340,000 compounds; about 12,000 (3.5%) were called active. A call without a number means that no potency is given here. Another 18% or so got no clear call; they are omitted. The sample holds actives, similar compounds and a random draw of the others, so the mix is not that of the screen. A number with no mark means an inactive call. The call rests on the fitted dose curve; in most records, active means well fitted inhibition curve with a large enough effect; inconclusive means small, poorly fitted or top-dose-only effect, or another doubt; inactive means no such curve, though single readings can be large or run the other way.

experiment: qHTS Assay for Inhibitors of Hepatitis C Virus (HCV); conditions: Huh7.5.1 HCVcc-Cre infection, luciferase reporter, 44 h; series mostly up to 41.8 µM
Method in brief: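 After 44 h co-culture of compound, cells and HCVcc-Cre (~0.5 moi), substrate is added for 15 min at room temperature and luciferase measured over 15 sec. Cells were seeded at 1,000/well and pre-cultured 4 h.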
Potency means the concentration at half of the fitted maximal effect.

Row | Structure (SMILES) | Potency | activity change, negative = inhibition
1 | CN(C(=O)Cn1nnc(-c2ccc(F)cc2)n1)C1CCS(=O)(=O)C1 (stereo not given) | inactive | –
2 | CC(C)c1ccc(C=NNc2ccc([N+](=O)[O-])cn2)cc1 | inactive | –
3 | CCc1nc(NCCO)c(C#N)c2c1CCCC2 | inactive | –
4 | CC[C@@]1(C(=O)OC)N[C@H](CN(C)C(C)=O)[C@@H]2C(=O)N(C)C(=O)[C@@H]21 | inactive | –
5 | Cc1cccc(N2CCN(C(=O)c3cnn4c(C(F)F)cc(-c5ccccc5)nc34)CC2)c1C | inactive | –
6 | Cc1ccc(-c2nn(-c3ccccc3)cc2C(=O)NC2CCC(O)CC2)cc1 (stereo not given) | inactive | –
7 | NC(=O)C1(Nc2ccc(-c3ccccc3)cc2)CCCC1 | inactive | –
8 | COCCN(C(=O)CSCc1ccc(C)cc1)c1c(N)n(CC(C)C)c(=O)[nH]c1=O | inactive | –
9 | CCC(O)CNc1nc(-n2nc(C)cc2C)nc2sc3c(c12)CC(C)(C)OC3 (stereo not given) | inactive | –
10 | O=C(CSc1nc(=O)n2ccccc2n1)Nc1ccc2c(c1)OCCO2 | inactive | –
11 | CCOc1ccc(S(=O)(=O)Nc2cccc(C(=O)NCC3(N4CCCCC4)CCCCC3)c2)cc1 | 12.6 µM (active) | –
12 | OC(COc1ccc(F)cc1Cl)CN1CCc2ccccc2C1 (stereo not given) | inactive | –
13 | CCN1C[C@@H]2[C@@H]3C(=O)N(C)C(=O)[C@@H]3[C@](C)(C1=O)N2C(=O)c1ccccc1 | inactive | –
14 | CC1CCCCC1NC(=O)Cn1c(=O)cnc2ccccc21 (stereo not given) | inactive | –
15 | Cc1ccc(Cl)cc1N1CCN(C(=O)c2cccc3c(=O)c(C)c(-c4ccccc4)oc23)CC1 | 10 µM (active) | –
16 | Cc1cccc(-n2c(=O)c3c(C)c(C)sc3n(CC(N)=O)c2=O)c1 | inactive | –
17 | Cc1ccc(S(=O)(=O)c2cc3c(=O)n4cccc(C)c4nc3n(CCc3ccccc3)c2=N)cc1C | inactive | –
18 | Cc1cnc(NC(=O)c2ccccn2)s1 | 10 µM (active) | –
19 | Cc1cccc(N=C2NC(=O)/C(=C/c3cn(C)c4ccccc34)S2)c1 | 14.1 µM (active) | –
20 | COc1cc(/C=N/NC(=O)c2cc(-c3ccccc3C)nc3ccccc23)cc(OC)c1O | inactive | –
21 | C=CC(=O)Nc1ccc(Nc2ccnc(Nc3ccc(N4CCN(C)CC4)cc3)n2)cc1 | – | 29.9% [at 8.37 µM]
22 | COc1ccc(C(=O)C(C)OC(=O)c2cccc(S(=O)(=O)Nc3c(C)n(C)n(-c4ccccc4)c3=O)c2)cc1 (stereo not given) | inactive | –
23 | Oc1cccc(/C=N/Nc2ccc(Cl)nn2)c1O | 2.51 µM (active) | –
24 | CCCS(=O)(=O)N1CCCC(C(=O)N2CCN(c3ccccc3)CC2)C1 (stereo not given) | inactive | –
25 | CC(=NNC(=O)c1ccncc1)c1ccc(Cl)c(Cl)c1 | inactive | –

Row | Structure (SMILES) | Potency | activity change, negative = inhibition
26 | COc1cc(OC)c(OC)cc1/C=N/Nc1ncnc2c1[nH]c1ccc(C)cc12 | inactive | –
27 | O=C(N/N=C/c1cccnc1)c1cc2ccccc2cc1O | inactive | –
28 | CS(=O)(=O)N(CC(O)Cn1c2ccccc2c2ccccc21)c1cccc2ccccc12 (stereo not given) | 11.2 µM (active) | –
29 | COc1cccc(NC(=O)C2CCCN2C(=O)OCc2ccccc2)c1 (stereo not given) | inactive | –
30 | COc1ccc(-c2c(C)cc3oc(=O)cc(-c4ccccc4)c3c2C)cc1OC | 11.2 µM (active) | –
31 | COc1cc(OC)c(C(=O)NNC(=O)c2ccc(NS(=O)(=O)c3cccs3)cc2)cc1OC | inactive | –
32 | CCOc1ccc(CC(=O)Nc2ccc(S(=O)(=O)Nc3cc(C)on3)cc2)cc1OCC | inactive | –
33 | CC1CCCN(C(=O)Cn2c(=O)oc3cc(S(=O)(=O)N4CCCCC4C)ccc32)C1 (stereo not given) | inactive | –
34 | COc1ccc(-c2cc(C(=O)Nc3ccccc3O)c3ccccc3n2)cc1 | inactive | –
35 | CCN(C(=O)COC(=O)c1sccc1C)c1c(N)n(Cc2ccccc2)c(=O)[nH]c1=O | inactive | –
36 | O=C(NN=Cc1ccc([N+](=O)[O-])cc1)C1CC1 | inactive | –
37 | O=C(COc1ccc(F)cc1Br)NCC1COc2ccccc2O1 (stereo not given) | inactive | –
38 | COc1ccccc1CNC(=O)c1ccc(N(C)S(=O)(=O)c2ccc(C)cc2)cc1 | inactive | –
39 | COc1ccc(C(=O)C[n+]2ccc(C)cc2)cc1 | inactive | –
40 | COc1ccc(S(=O)(=O)N2CCOC2CNC(=O)C(=O)NCc2ccncc2)cc1C (stereo not given) | inactive | –
41 | CN(C)C(CNC(=O)c1cccc(S(=O)(=O)Nc2ccc(Br)cc2)c1)c1ccco1 (stereo not given) | inactive | –
42 | CCN(C(=O)CSc1nnc(-c2ccc(OC(F)F)cc2)n1N)C1CCS(=O)(=O)C1 (stereo not given) | inactive | –
43 | CC(CC(=O)O)CC(=O)NNC(=O)c1cccc(Br)c1 (stereo not given) | inactive | –
44 | CCn1nc(C(=O)Nc2ccc(N3CCOCC3)cc2)c2ccccc2c1=O | inactive | –
45 | CCc1ccc(-c2nn(-c3ccccc3)cc2CSC(=N)N)cc1 | 10 µM (active) | –
46 | O=C(COC(=O)c1ccc(F)cc1)Nc1nc2ccc([N+](=O)[O-])cc2s1 | inactive | –
47 | CC(=O)N1CCCc2cc(S(=O)(=O)N3CCCC(C(=O)N4CCN(c5cccc(Cl)c5)CC4)C3)ccc21 (stereo not given) | 3.16 µM (active) | –
48 | COc1ccccc1NC(=O)N(O)C1(C#N)CCCCC1 | inactive | –
49 | CN(C)CCOC1c2ccccc2-c2ccccc21 | inactive | –
50 | COc1ccc(NC(=O)c2cccc(Cl)c2)c[n+]1[O-] | 3.16 µM (active) | –

Row | Structure (SMILES) | Potency | activity change, negative = inhibition
51 | CC(=O)c1ccc(NC(=O)CCNS(=O)(=O)c2cc(Br)cnc2N)cc1 | inactive | –
52 | COc1cccc(C(=O)NNC(=O)c2cccc(F)c2)c1 | inactive | –
53 | CC(OC(=O)Cc1ccc(F)cc1)C(=O)N1CCc2ccccc21 (stereo not given) | inactive | –
54 | O=c1[nH]c(-c2cccs2)nc2ccccc12 | inactive | –
55 | O=C(O)C(c1cccs1)C1(O)CCCCC1 (stereo not given) | inactive | –
56 | CCSc1nc2sc3c(c2c(=O)n1-c1ccc(C)cc1)CCN(C)C3 | inactive | –
57 | O=C(COC(=O)COc1cc(Cl)c(Cl)cc1Cl)NC1CC1 | inactive | –
58 | COc1ccccc1CCNC(=O)C(=O)NCCC1CCCCN1S(=O)(=O)c1cccs1 (stereo not given) | 35.5 µM (active) | –
59 | O=C(c1ccc2c(c1)C(=O)N(Cc1ccncc1)C2=O)N1CCN(S(=O)(=O)c2ccc(OC(F)(F)F)cc2)CC1 | inactive | –
60 | COc1ccc(CCNc2ncnc3c2nnn3Cc2ccccc2)cc1 | inactive | –
61 | C=CCNc1scc(-c2ccccc2)[n+]1CC=C | inactive | –
62 | COc1ccc2nc3n(c(=O)c2c1)-c1ccc(Cl)cc1C(=O)NC3Cc1ccccc1 (stereo not given) | inactive | –
63 | COc1ccc(CNC(=O)C2CCN(S(=O)(=O)N3CCOCC3)CC2)cc1 | inactive | –
64 | CCC[C@H]1CCCC/C=C\CCCC(=O)OCCN1C(=O)OC(C)(C)C | inactive | –
65 | CC(=O)Nc1ccc(NC(=O)C2CCCN(S(=O)(=O)c3ccc(Cl)cc3)C2)cc1 (stereo not given) | inactive | –
66 | COc1ccc(CNc2ncnc3ccccc23)cc1 | 3.16 µM (active) | –
67 | O=C1CC2(CCCC2)C(=O)N1CN1CCN(S(=O)(=O)c2ccc(F)cc2F)CC1 | inactive | –
68 | CS(=O)(=O)c1sc2nc(-c3ccccc3)cc(-c3ccccc3)c2c1N | inactive | –
69 | Cc1cc(C)nc(SCC(=O)c2ccc(Cl)cc2)n1 | 2.82 µM (active) | –
70 | CC(C)=C(NC(=O)c1ccccc1)C(=O)N/N=C(\C)c1ccccc1O | inactive | –
71 | COc1cc(OC)cc(-c2c(-c3ccc(F)cc3)c3cc(-c4ccc5cc[nH]c5c4)ccc3n2C)c1 | 10 µM (active) | –
72 | Cc1ccc(S(=O)(=O)N2CCN(c3ncnc4ccccc34)CC2)cc1 | 8.91 µM (active) | –
73 | O=C(CCNS(=O)(=O)c1ccccc1)NCCCc1ccccc1 | inactive | –
74 | Cc1nc2sc3c(c2c(=O)n1NC(=O)CCl)CCCC3 | inactive | –
75 | O=C(Nc1ccc(N2CCN(C(=O)c3ccccc3)CC2)c(Cl)c1)c1ncn[nH]1 | inactive | –

Row | Structure (SMILES) | Potency | activity change, negative = inhibition
76 | O=S(=O)(NC1CCCCC1)c1ccc(F)c2ccccc12 | 35.5 µM (active) | –
77 | Cc1cc(NC(=O)CN2C(=O)NC(CC(C)C)C2=O)no1 (stereo not given) | inactive | –
78 | CC1CCN(C(=O)COC(=O)CCC(=O)c2cccs2)CC1 | inactive | –
79 | O=C(c1ccc(S(=O)(=O)NCc2ccco2)cc1)N1CCN(c2ccccc2)CC1 | inactive | –
80 | CCN1CCN(C(=O)CSc2ccc(C)cc2)CC1 | inactive | –
81 | CC(=O)N1CCCc2cc(S(=O)(=O)N3CCCC(C(=O)NCc4ccc(Cl)cc4)C3)ccc21 (stereo not given) | 14.1 µM (active) | –
82 | Cc1cccc(Nc2nnc(SCC(=O)c3c(N)n(C4CC4)c(=O)[nH]c3=O)s2)c1C | inactive | –
83 | O=C(COC(=O)c1ccc(F)cc1)Nc1ccc2c(c1)OCO2 | inactive | –
84 | Clc1cccc(Cl)c1OCCOCCNCc1ccccc1 | inactive | –
85 | C=CCC(NC(=O)Cc1ccccc1)C(=O)NCCC (stereo not given) | inactive | –
86 | Cc1nc(Nc2ccccc2C)c2cnn(C)c2n1 | inactive | –
87 | CCCSc1nc2sc3c(c2c(=O)n1-c1ccc(OC)cc1)CCN(C)C3 | 11.2 µM (active) | –
88 | CCCOc1ccc(N/C=C/C(=O)C(C)(C)C)cc1 | inactive | –
89 | COCC(=O)N(C)[C@H]1C[C@H]2c3cc(Oc4ccccc4C)ccc3CCN2C(=O)[C@H]1[C@H](C)O | inactive | –
90 | CC(C)(C)OC(=O)C[C@@H]1C/C=C\C[C@@H](CC(=O)N[C@@H](CO)Cc2ccccc2)C(=O)N2CCC[C@H]2COC1=O | inactive | –
91 | NS(=O)(=O)c1cccc(NC(=O)CSc2nc3ccccc3n2-c2ccccc2)c1 | inactive | –
92 | Cc1cccc(-c2ncc(CN3CCC(CO)(CCCc4ccccc4)CC3)cn2)c1 | 10 µM (active) | –
93 | CCOc1cc(N2CCOCC2)c(OCC)cc1NC(=O)c1ccc(C)s1 | 25.1 µM (active) | –
94 | CCOCCCNc1nc(-c2ccccc2)nc2ccccc12 | inactive | –
95 | Cc1cccc(C(=O)OCC(=O)NC(C)C2CC3CCC2C3)c1O (stereo not given) | inactive | –
96 | O=C(COc1cccnc1[N+](=O)[O-])Nc1ccc(Cl)cc1F | inactive | –
97 | Cc1cc2c(cc1C)N(C(=O)CN1C(=O)c3ccccc3C1=O)C(C)(C)c1ssc(=S)c1-2 | 8.91 µM (active) | –
98 | Oc1ccc(/C=N/Nc2nc(-c3ccccc3F)nc3ccccc23)c(O)c1 | 11.2 µM (active) | –
99 | N=c1n(Cc2ccc(Cl)cc2)c2ccccc2n1CC(O)c1ccco1 (stereo not given) | 11.2 µM (active) | –
100 | Fc1ccc(/C=N/Nc2nc(-c3cccnc3)nc3ccccc23)cc1 | inactive | –
